Data published in PubChem BioAssay AID720551 (National Center for Advancing Translational Sciences (NCATS), 2013).
Screen size: about 340,000 compounds; about 1,300 (0.38%) were called active. The full list was thinned out, with actives kept by preference. Unmarked numbers belong to inactive results.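 How the source made its calls: active means maximum activity change below -70%; inconclusive means maximum activity change between -70% and -50%; inactive means maximum activity change above -50%.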

molecular target: Voltage-gated inwardly rectifying potassium channel KCNH2 (Homo sapiens) (UniProt Q12809); assay: qHTS for Inhibitors of KCHN2 3.1: Wildtype qHTS; settings: U2OS, BacMam KCNH2, thallium flux FluxOr; at 1.84 µM; hits give low values
How it was run: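 U2OS cells were transduced with wild-type KCNH2 virus (2.03 x 10^8 / mL) for 4 h at room temperature, then cultured overnight at 37 C. Thallium flux was read with FluxOr dye. Rate constants were normalized to DMSO controls.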
On the % scale 0 is the no-effect control and ±100 the full control effect.

Voltage-gated inwardly rectifying potassium channel KCNH2 (Homo sapiens), sequence (Q12809 whole entry, looked up): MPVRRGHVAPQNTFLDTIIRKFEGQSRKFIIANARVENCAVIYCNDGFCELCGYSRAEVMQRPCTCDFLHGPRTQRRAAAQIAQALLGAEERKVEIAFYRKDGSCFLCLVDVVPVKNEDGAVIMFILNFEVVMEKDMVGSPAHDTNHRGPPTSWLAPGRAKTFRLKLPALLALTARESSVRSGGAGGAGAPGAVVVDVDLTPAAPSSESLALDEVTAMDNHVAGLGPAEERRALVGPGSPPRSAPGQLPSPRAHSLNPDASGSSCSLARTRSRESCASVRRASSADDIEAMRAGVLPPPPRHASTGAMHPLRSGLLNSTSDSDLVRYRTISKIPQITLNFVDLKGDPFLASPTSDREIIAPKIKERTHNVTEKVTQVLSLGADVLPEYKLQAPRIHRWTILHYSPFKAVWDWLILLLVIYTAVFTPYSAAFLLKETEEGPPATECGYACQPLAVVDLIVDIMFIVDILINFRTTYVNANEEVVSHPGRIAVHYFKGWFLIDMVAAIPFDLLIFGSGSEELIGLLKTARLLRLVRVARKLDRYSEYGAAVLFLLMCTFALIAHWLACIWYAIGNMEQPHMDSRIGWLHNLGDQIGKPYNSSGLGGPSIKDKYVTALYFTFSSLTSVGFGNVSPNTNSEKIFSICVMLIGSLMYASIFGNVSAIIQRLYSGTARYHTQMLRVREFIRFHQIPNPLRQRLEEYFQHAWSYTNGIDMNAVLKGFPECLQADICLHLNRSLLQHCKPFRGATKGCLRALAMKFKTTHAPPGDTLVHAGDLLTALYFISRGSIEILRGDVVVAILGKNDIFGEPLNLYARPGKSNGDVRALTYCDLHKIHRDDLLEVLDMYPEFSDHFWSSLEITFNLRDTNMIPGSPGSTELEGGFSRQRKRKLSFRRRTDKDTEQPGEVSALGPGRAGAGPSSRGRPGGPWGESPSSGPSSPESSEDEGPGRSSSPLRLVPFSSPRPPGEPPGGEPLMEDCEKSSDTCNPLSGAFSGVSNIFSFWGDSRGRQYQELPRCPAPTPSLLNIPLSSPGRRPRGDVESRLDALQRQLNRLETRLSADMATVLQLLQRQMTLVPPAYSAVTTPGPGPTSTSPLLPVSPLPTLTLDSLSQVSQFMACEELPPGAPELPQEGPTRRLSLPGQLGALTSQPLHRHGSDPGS

SMILES	activity change
COc1ccc(NC(=O)N2CCCC2C(=O)NCc2ccccc2Cl)cc1 (centres undefined)	-3.26%
CCOC(=O)C1CCN(C(=O)Nc2cccc(OC)c2)CC1	-8.37%
Cc1c(NC(=O)COC(=O)/C=C/c2cccc(F)c2)c(=O)n(-c2ccccc2)n1C	0.394%
Cn1c(CCN2CCN(c3ccccn3)CC2)nc2cc(NS(=O)(=O)c3ccc(F)cc3)ccc21	-20.6%
CCN(CC)C(=O)C1=C(C)N(Cc2ccc(F)cc2)C(=O)C(CC(=O)NCc2cccc3ccccc23)C1 (centres undefined)	6.51%
CCOC(=O)CNC(=O)CN1C(=O)CCSc2ccccc21	10.6%
O=C(CCc1ccccc1Cl)Nc1ccc(S(=O)(=O)Nc2nccs2)cc1	-79.2% (active)
COC(=O)C[C@H]1C[C@@H]2c3cc(NC(=O)Nc4ccccc4)ccc3O[C@@H]2[C@@H](CO)O1	-0.954%
Cc1ccccc1C#CC1=CC(=O)CC(C)(C)C1	11%
O=C(OCC(=O)N1CCCCCC1)c1cccc(Cl)c1Cl	0.263%
Cc1cc2ccccn2c1C(=O)c1cccc(F)c1	-0.532%
N#Cc1ccc(CN2CCN(CC(=O)Nc3ccccc3C(=O)NC3CC3)CC2)cc1	-89.2% (active)
COc1cccc(CNC(=O)CCC2CCCN(Cc3ccc(OC(F)F)cc3)C2)c1 (centres undefined)	-23.2%
O=C1c2ccccc2C(O)N1Cc1ccccc1Cl (centres undefined)	23.3%
Cc1cccc(C)c1OCC(O)CN1CCCCC1 (centres undefined)	-71.1% (active)
CCN(CC)CCN(C(=O)c1ccc2c(c1)CCCC2)c1nc2c(OC)cccc2s1	-10.1%
CCC(C)NC(=O)c1ccc(N2CCC3(CC2)OCCO3)c([N+](=O)[O-])c1 (centres undefined)	-3.92%
CCc1cc(C(=O)N(CC)CC(=O)Nc2c(F)cccc2F)sc1C	1.41%
O=C1CN(C(=O)COc2c(Cl)cccc2Cl)c2ccccc2N1	-143% (active)
CC1(C)Cc2cccc(OCC(=O)Nc3nccs3)c2O1	-0.616%
c1ccc(CCc2ccccn2)cc1	15.2%

SMILES	activity change
CCC(=O)N1CCN(c2ccccc2NC(=O)COc2cccc(C)c2C)CC1	-214% (active)
CC1=C(N2CCN(c3ncccn3)CC2)CCC1=O	2.31%
Cc1ccc(C(C)C)cc1OCC(=O)Nc1ccccc1N1CCCC1	-18.3%
Cc1nn(C)c(Cl)c1CN1CCC(n2nccc2NC(=O)C2CCCC2)CC1	26.5%
CCCn1nnc(NC(=O)COc2ccc(CC)cc2)n1	4.88%
CCCCN1C(=O)C(CC(=O)NCc2cccs2)CC(C(=O)N2CCOCC2)=C1C (centres undefined)	-2.88%
COc1cc(C(=O)N2CCN(C/C=C/c3ccccc3)CC2)cc(OC)c1C	-0.254%
CC1CN(C(=O)CCC(=O)NCc2cccnc2)c2ccccc2O1 (centres undefined)	-2.13%
O=C(CCN1C(=O)c2ccccc2C1=O)Nc1cccc(F)c1	5.88%
O=C(CN1CCCC1)Nc1sc2c(c1C(=O)Nc1ccccc1)CCCC2	-93.7% (active)
CN(C)C(CNC(=O)c1cc(Br)c(Br)s1)c1ccco1 (centres undefined)	6.08%
CCCOc1cccc(C(=O)Nc2nnn(CCC)n2)c1	-113% (active)
Cc1cccc2sc(N(CCCN(C)C)C(=O)CCS(=O)(=O)c3ccccc3)nc12	3.42%
N#Cc1ccc(OCC(=O)Nc2nc(-c3ccccn3)cs2)cc1	19.3%
COc1ccc(CCNC(=O)CCc2cn(C)c3ccccc23)c(OC)c1	6.58%
COc1ccc([C@H]2N[C@]3(CCCN(CC4CCCCC4)C3=O)[C@H]3C(=O)N(C)C(=O)[C@@H]23)cc1	14.1%
CC1(C)CC(=O)C=C(c2ccc(COC(=O)c3cc(F)cc(F)c3)cc2)C1=O	-3.02%
O=C(NCCN1CCOCC1)c1ccc2c(c1)N(Cc1cccc(Cl)c1)C(=O)c1ccccc1S2(=O)=O	2.54%
CSc1ncc(C(=O)NCCCc2ccccc2)c(C)n1	11.2%
Cc1ccc(NC(=O)c2ccn(C(=O)Nc3ccccc3)n2)c(C)c1	5.47%
COc1cc(C)c(CN2CCN(C(=O)CCC(=O)c3ccc(C)s3)CC2)cc1OC	1.74%

SMILES	activity change
C[C@H]1CN([C@@H](C)CO)C(=O)CCCn2cc(nn2)CO[C@@H]1CN(C)S(=O)(=O)c1cccc(C#N)c1	-15.1%
CC1CCC2(CC1)NC(=O)N(CC(=O)NCc1ccco1)C2=O (centres undefined)	5.92%
C[C@H]1CCC(=O)N([C@H](CSc2ccccc2)Cc2ccccc2)CC1	9.67%
O=C1CC[C@H](O)CCN1[C@H](CSc1ccc(Br)cc1)Cc1ccccc1	0.842%
COc1ccc(C(=O)NCCn2nc(C)cc2C)cc1OC1CCN(C(C)=O)CC1	3.09%
CCOC(=O)C(C(=O)c1ccccc1)C(c1ccccc1)c1nccc2ccccc12 (centres undefined)	3.11%
O=C1OCCC1=COCCCCOC=C1CCOC1=O	0.218%
COc1ccccc1C(=O)NC(=S)Nc1ccc(N2CCOCC2)cc1	-8.97%
O=C(Oc1ccc(-c2nc(-c3ccccn3)no2)cc1)c1ccccc1	-11.6%
CC1(C)NC(=O)N(CC(=O)Nc2ccc(-c3ccccc3)cc2)C1=O	-12.6%
O=C(CCN1CCN(C/C=C/c2ccccc2)CC1)Nc1ccccc1Cl	-76.7% (active)
Cc1cc(C)c2nc(N(CCN(C)C)C(=O)/C=C/c3cccs3)sc2c1	-136% (active)
Cc1ccc2sc(N(CCN(C)C)C(=O)/C=C/c3cccs3)nc2c1C	-101% (active)
O=C(CN1CCN(C/C=C/c2ccccc2)CC1)Nc1ccc(F)cc1F	-155% (active)
CN(C(=O)c1cccc(NC(=O)Cc2cccc([N+](=O)[O-])c2)c1)C1CCCCC1	-17.3%
O=C(CCCN1C(=O)C(c2ccccc2)Oc2cccnc21)Nc1ccccc1Br (centres undefined)	-7.82%
c1ccc(Cn2nnc3c(NCC4CC4)ncnc32)cc1	-10.7%
CC1(C)CC(=O)C=C(c2ccccc2CO)C1=O	2.31%
COc1ccc(CN2C[C@H]3CON(C)[C@H]3C[C@H]2c2ccc(-c3cccc(F)c3)cc2)cc1	-20.5%
Cc1ccc(NC(=O)CSc2nnc(-c3cnccn3)n2Cc2ccco2)cc1C	8.19%
COc1ccc(NC(=O)C[C@H]2C(=O)N(CCc3ccccc3)C[C@@H]2C)cc1	-25.6%

SMILES	activity change
CSc1ncnc2c1ncn2CCCNCc1cccs1	6.63%
Fc1ccc2[nH]c3c(N4CCN(Cc5ccc6c(c5)OCO6)CC4)ncnc3c2c1	22.8%
Cc1ccc(S(=O)(=O)N2C[C@@H](C)[C@]3(C2)[C@H](O)[C@H](OC(=O)NCc2ccccc2)C[C@H]2C(=O)N(c4ccccc4)C(=O)[C@H]23)cc1	-2.73%
CN(C)CCN(C(=O)CN1C(=O)c2ccccc2C1=O)c1nc2cc3c(cc2s1)OCCO3	8.23%
CN(C)CCNC(=O)/C(=C/c1cccc([N+](=O)[O-])c1)NC(=O)c1ccccc1	-79.1% (active)
CC(NC(=O)c1ccco1)C(=O)Nc1nc(-c2ccccn2)cs1 (centres undefined)	-212% (active)
Cc1ccccc1SCC(=O)OCC(=O)N1CC(=O)Nc2ccccc21	7.23%
CC(C)CC(=O)c1c[nH]c(C(=O)NCc2ccccc2)c1	0.798%
COc1cccc(NC(=O)N2CCC(NC(=O)C(Cc3cccc(C)c3)NC(C)=O)CC2)c1 (centres undefined)	-205% (active)
CN(C)/C=C(/C(=O)c1ccccc1)S(=O)(=O)c1ccc(Cl)cc1	-7.44%
Cc1ccc(C=O)c([B-](F)(F)F)c1	-18.6%
COc1ccc(CCNC(=O)CN2C(=O)CCSc3ccccc32)c(OC)c1	-169% (active)
Cc1noc(C)c1COc1cccc(C(=O)Nc2cccnc2)c1	7.71%
O=C1CN(C(=O)COC(=O)c2cnc(Cl)c(Cl)c2)c2ccccc2N1	8.42%
c1ccc(C2c3[nH]c4ccccc4c3CCN2Cc2cccn2-c2cccnc2)nc1 (centres undefined)	5.67%
COc1ccc(NC(=O)N(C)C[C@@H]2OCc3cn(nn3)CCCC(=O)N([C@H](C)CO)C[C@H]2C)c(OC)c1	3.91%
CCc1cccc(CC)c1N1C(=O)CC(Sc2ccccc2N)C1=O (centres undefined)	-0.824%
COc1ccc(-c2ccc3[nH]c4c(c3c2)CCN2C[C@H]3[C@H](C)ON(C)[C@H]3C[C@@H]42)cc1	-1.03%
O=C(NCC(c1cccs1)N1CCOCC1)c1cc(-c2ccccn2)nc2ccccc12 (centres undefined)	0.99%
COc1ccc(C(=O)NC2CC2)cc1OC1CCN(Cc2cnn(C)c2)CC1	-9.12%
CC(C)N=C1CCCC1C(=S)SSC(=S)C1CCCC1=NC(C)C (centres undefined)	-26.8%
